Bioassay records: PubChem BioAssay, National Center for Advancing Translational Sciences (NCATS)
Sampled rows, rich in hits. Any-hit rate of the full collection: about 4.6%.
TR SRC2 fluor cs: counter-screen for TRb-SRC2 inhibitors: fluorescence interference | TRb/SRC2 Texas Red total fluorescence interference | Potency, µM (top dose mostly 106 µM), without a hit: at the top dose fluorescence change, negative = quenching | 0.29% of 280,000 active; active = well fitted curve in either direction with a large enough effect; inconclusive = small, poorly fitted or top-dose-only effect; note: potency is the fitted concentration of half-maximal effect
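Flags fluorescent or light-absorbing compounds by total fluorescence, S + 2P, at 555 nm excitation and 632 nm emission. Mixture: 20 nM Texas Red SRC2 peptide, 0.6 uM human TRb LBD, 1 uM T3, 5% DMSO; compound exposure 5 h at ambient temperature.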
Tau fluor cs: counter-screen for tau fibril formation inhibitors; tau K18 P301L Alexa594 fluorescence, heparin fibrillization; Potency, µM (series often up to 57.7 µM), without a hit: at the top dose activity change, negative = decrease; 0.93% of 280,000 active; AID 1463; note: potency is the fitted concentration of half-maximal effect; nearly all actives have a fitted effect of over 55% in size
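Human K18 P301L tau (15 uM unlabeled plus 0.24 uM Alexa 594-labeled, final) in 100 mM sodium acetate pH 7 was mixed with compound and 20 uM heparin and incubated 6 hr at 37 C.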
TRb-SRC2 inh: TRbeta-SRC2 interaction inhibition | P10828 | TRbeta-SRC2 peptide binding, fluorescence polarization; receptor liganded with 1 µM T3 | Potency, µM (top dose mostly 106 µM), for the others: top-dose activity change, negative = inhibition, actives largely listed as inhibitors | 0.065% of 280,000 active | AID 1469;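 note: potency is the fitted concentration of half-maximal effect; plate controls were bound peptide for no effect and peptide without receptor for full effect; nearly all actives have a fitted effect of over 50% in size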
Target sequence (P10828 whole entry, looked up): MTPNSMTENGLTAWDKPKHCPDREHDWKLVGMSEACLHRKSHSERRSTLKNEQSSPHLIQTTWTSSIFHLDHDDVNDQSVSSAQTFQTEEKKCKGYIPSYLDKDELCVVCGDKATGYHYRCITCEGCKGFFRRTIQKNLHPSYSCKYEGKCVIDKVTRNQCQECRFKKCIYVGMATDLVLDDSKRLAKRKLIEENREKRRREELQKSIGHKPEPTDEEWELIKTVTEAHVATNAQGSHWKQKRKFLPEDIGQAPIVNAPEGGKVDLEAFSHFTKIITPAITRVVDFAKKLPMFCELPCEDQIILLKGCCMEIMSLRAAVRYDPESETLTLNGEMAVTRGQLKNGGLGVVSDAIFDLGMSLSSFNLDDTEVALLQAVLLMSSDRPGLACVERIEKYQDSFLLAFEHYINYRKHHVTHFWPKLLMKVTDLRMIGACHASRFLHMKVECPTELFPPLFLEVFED
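Decrease in fluorescence polarization of 20 nM Texas Red SRC2 coactivator peptide flagged inhibition of its binding to 0.6 uM TRb LBD; 1 uM T3 included, incubation 5 hr, ex 555/em 632 nm.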
PNC assembly inh: perinucleolar compartment assembly inhibition. PC3M PTB-GFP, PNC prevalence imaging, 16 h; stronger effect = lower value. activity change (PNC), negative = inhibition, % at 10 µM. 3.1% of 140,000 active. AID 2417;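 active = readout at or below -70, meaning at least 70% loss of cells showing the perinucleolar compartment, a nuclear body marking cancer cells; inconclusive = readout between -30 and a set limit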;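 note: plate controls were DMSO wells for no effect and camptothecin positive control wells for full effect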
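PC3M cells stably expressing PTB-GFP, 750–1000 cells/well, treated 16 h at 37 °C with compound (23 nl of library stock), in duplicate. After paraformaldehyde fixation and Hoechst stain, imaged at 20x; PNC prevalence scored by image analysis.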
Tau fibril ThT: blocks human tau fibril formation measured by thioflavin T; Potency, µM (highest dose often 57.4 µM), for the others: at the highest dose activity, negative = inhibition, usual class: inhibitors; P10636; 2.1% of 270,000 active; recombinant tau K18 P301L, heparin-induced fibrillization, ThT fluorescence; AID 1460; note: potency is the fitted concentration of half-maximal effect; nearly all actives have a fitted effect of over 55% in size
Target sequence (P10636 561-689 P618L limits assumed): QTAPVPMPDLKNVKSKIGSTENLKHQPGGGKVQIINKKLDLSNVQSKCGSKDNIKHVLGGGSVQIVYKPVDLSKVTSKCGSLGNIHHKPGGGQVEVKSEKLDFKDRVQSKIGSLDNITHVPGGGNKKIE
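K18 P301L tau (15 uM + 0.24 uM Alexa 594-tagged), heparin 20 uM, NaOAc pH 7, 6 h 37 C; ThT 30 uM, 1 h RT, ex 450/em 510 nm.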
Tau FP inhib: inhibitors of human tau fibril formation | P10636 | K18 P301L tau heparin fibrillization, Alexa594 FP, 6 h | Potency, µM (titrated, usually from 57.7 µM), without a hit: at the highest dose activity, negative = inhibition, actives largely listed as inhibitors | 0.39% of 280,000 active | AID 1468; note: potency is the fitted concentration of half-maximal effect; nearly all actives have a fitted effect of over 55% in size
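Heparin (20 uM) drove fibril formation of recombinant tau K18 P301L, 15 uM unlabeled with 0.24 uM Alexa 594 label, for 6 hr at 37 C in 100 mM sodium acetate pH 7. Fluorescence polarization (555/632 nm) read 1 hr after 30 uM ThT.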
Active calls of the source: *; ? = inconclusive; / = no result given; [ ] = dose if it differs, or a comment. Unless noted, calls come from the whole dose curve; as a rule, active = well fitted curve in the direction sought with a large enough effect; inconclusive = small, poorly fitted or top-dose-only effect, or another doubt; inactive = no such curve, though single readings can be large; an effect the other way counts as inactive or inconclusive. Unless noted, % is set by controls: 0 for no effect and ±100 for the full control effect.

SMILES	TR SRC2 fluor cs	Tau fluor cs	TRb-SRC2 inh	PNC assembly inh	Tau fibril ThT	Tau FP inhib
COc1ccc(-c2[nH]c3ccccc3c2SCCNC(=O)c2ccc(S(=O)(=O)N(C)C)cc2)cc1	-0.4%	3.98µM*[quencher]	-2.1%	/	-10.4%	3.0%
Cc1nc2sccc2c(=O)n1-c1cccc(Cl)c1	-1.0%	-1.5%	-5.5%	-19.8	10.2%	-5.6%
O=C(CCl)N(c1ccccc1)c1ccccc1	-7.5%	4.2%	-12.6%	/	-15.3%	7.6%
CC1CCCC(NC(=S)NC(=O)c2cncc(Br)c2)C1C (stereo not drawn)	0.9%	-5.8%	0.4%	0.4	-12.2%	6.1%
Cc1cc(O)c2ccccc2c1O	-5.8%	/	0.8%	/	/	/
O=C1/C(=C/Nc2cccc([N+](=O)[O-])c2)CCc2ccccc21	-2.0%	?	-16.5%	32.6	14.1µM*	9.1%
CC(C)CNC(=O)c1cc([N+](=O)[O-])ccc1N1CCOCC1	0.0%	-15.8%	-3.5%	23.7	?	-3.3%
O=C(N/N=C/C=C/c1ccc2c(c1)OCO2)c1ccc([N+](=O)[O-])cc1	-5.5%	-27.1%	0.3%	?	?	14.5%
O=S(=O)(c1ccc2c(c1)OCCO2)N1CCC(O)(c2ccc(Cl)cc2)CC1	-2.0%	?	3.6%	-125.0*	-13.4%	-0.3%
CC(C)CCOc1ccc(C2N=C(N)Nc3nc4ccccc4n32)cc1 (stereo not drawn)	39.8µM*[quencher]	-9.7%	-16.1%	/	-10.2%	9.0%
O=C(NCCc1ccccc1)c1cc(S(=O)(=O)N2CCOCC2)ccc1F	-1.4%	-5.4%	-5.3%	?	-10.4%	2.6%
CC(=O)OC1CC2C(C)(C)C(O)CC[C@@]2(C)C2CC[C@@]3(C)C(c4ccoc4)OC(=O)C4OC43[C@]12C (stereo partly drawn)	-2.2%	-6.6%	-0.7%	/	-10.1%	2.3%
CCOc1ccccc1NC(=O)C1CCN(C(=O)c2cccs2)CC1	-0.5%	-3.5%	6.0%	/	-0.5%	-5.0%
COc1ccccc1CNc1nc(-c2ccco2)nn1S(=O)(=O)c1ccc2ccccc2c1	1122µM*[quencher]	-29.0%	-6.0%	/	-6.4%	?
Cc1cccc(-c2n[nH]c(=S)n2-c2ccccc2)c1[N+](=O)[O-]	-4.9%	1.8%	-0.7%	-0.8	-0.4%	1.2%
CNC(=O)c1[nH]cnc1C(=O)N[C@@H](Cc1ccccc1)C(=O)OCc1ccccc1	0.1%	?	1.6%	/	3.7%	?
COc1cc(-c2nc(-c3ccccc3)c(-c3cccs3)[nH]2)cc(OC)c1O	-9.9%	14.1µM*[quencher]	5.2%	1.6	?	8.7%
Cc1cc(C)c2cc3c(N)c(C(=O)N4CCOCC4)sc3nc2c1	-2.6%	?	3.7%	/	22.4µM*	0.2%
O=C(NCc1cccnc1)/C(=C\c1ccc(-c2ccc(Cl)c(Cl)c2)o1)S(=O)(=O)c1ccccc1	-1.4%	4.9%	14.5%	-80.9*	10.7%	2.0%
COc1ccc(/C=C2\CCn3c2nc2cc(C(=O)O)ccc2c3=O)cc1OC	-0.9%	-8.3%	-1.1%	/	?	-10.9%
CCSc1nc(C)c(C(C)=O)cc1C#N	-0.6%	-4.4%	3.1%	8.5	-4.0%	-2.4%
CC(CCc1ccccc1)NC(=O)c1ccc(NC(=O)c2ccccc2)cc1 (stereo not drawn)	-6.6%	-9.4%	1.1%	-5.7	2.8%	-10.2%
CNc1ccc(/C=C/C(=O)c2ccc3c(c2)OCCO3)cc1[N+](=O)[O-]	-10.5%	?	-5.0%	-12.1	2.51µM*	2.2%
CCCc1cc(=O)n2[nH]c(C)c(-c3ccccc3)c2n1	-1.3%	6.3%	-8.2%	0.7	-4.4%	4.4%
COc1cc(OC)cc(C(=O)N[C@H](C(=O)NCc2cccs2)C(C)C)c1	0.8%	-9.9%	-0.6%	/	-6.2%	-1.0%
SMILES	TR SRC2 fluor cs	Tau fluor cs	TRb-SRC2 inh	PNC assembly inh	Tau fibril ThT	Tau FP inhib
COc1ccc(NC(=O)/C(Cl)=C(/Cl)S(=O)(=O)Cc2ccccc2)cn1	0.8%	-23.8%	-1.7%	-20.7	7.08µM*	?
CC1=C(C(N)=O)C(c2ccc(F)cc2)n2nc(-c3ccccc3Cl)nc2N1 (stereo not drawn)	3.6%	-1.5%	7.2%	/	-3.0%	-5.2%
COc1ccc(NC(=O)CC2SC3=NCCN3C2=O)cc1 (stereo not drawn)	-2.4%	1.7%	-6.9%	/	8.1%	-0.5%
O=c1c2ccccc2nc(N/N=C/c2c(O)ccc3ccccc23)n1O	-13.2%	?	-1.5%	-19.1	11.2µM*	4.4%
O=C(Cn1c(COc2ccccc2)nc2ccccc21)Nc1cc(Cl)ccc1Cl	0.1%	3.5%	1.0%	37.9	1.7%	-13.5%
O=C1CC(N2CCOCC2)C(=O)N1c1ccccc1Cl (stereo not drawn)	0.1%	7.7%	-6.7%	-94.0*	0.9%	-1.4%
O=C(Cc1ccc(Cl)cc1Cl)Nc1ccc(OC(F)F)c(Cl)c1	-1.0%[53 µM]	-22.2%	-2.3%[53 µM]	0.7	-0.6%	?
CC1=NN(C(=O)c2ccc(Cn3cc(Br)c([N+](=O)[O-])n3)o2)C(O)(C(F)(F)F)C1 (stereo not drawn)	-0.2%	-3.1%	4.2%	-113.8*	-2.0%	-1.1%
COc1ccc(Nc2nc(OC)nc(N3CCOCC3)n2)cc1	-2.1%	-17.4%	2.5%	/	-17.5%	-6.3%
O=C(NCc1cn2ccccc2n1)c1ccc(Br)o1	3.2%	9.7%	-1.0%	-8.9	6.6%	-1.2%
COc1cccc(NC(=O)c2ccccc2-c2nc(-c3cccc(C)c3)no2)c1	-2.5%	?	10.1%	-139.2*	-15.1%	?
CN1CCCc2cc(C=O)ccc21	1.7%	-11.3%	-17.9%	-12.8	?	?
COc1cccc2c1C(=O)c1c(O)c3c(c(O)c1C2=O)C[C@@](O)(C(=O)CO)C[C@@H]3O[C@@H]1C[C@H](N)[C@H](O)[C@H](C)O1	44.7µM*[fluorescent]	10.2%	25.1µM*	/	12.6µM*	?
COc1ccc(Cc2nnc(NC(=O)Cc3cccs3)s2)cc1OC	?	-20.3%	18.9%	-100.0*	?	-8.4%
CC(C)(C)C1CCc2onc(C(=O)Nc3sc4c(c3C#N)CCCC4)c2C1 (stereo not drawn)	3.1%	-20.2%	-11.5%	/	31.6µM*	?
Cc1cccc(NS(=O)(=O)c2ccc(NC(=O)CN(c3cc([N+](=O)[O-])ccc3C)S(C)(=O)=O)cc2)c1	4.9%	?	1.4%	-113.4*	-17.8%	?
Cc1cc(N2CCCCC2)nc2ccc(NC(=O)c3cccc(F)c3)cc12	-0.1%	12.6µM*[quencher]	4.7%	/	?	9.6%
O=C(CNc1cccc2ccccc12)N/N=C/c1ccc(C(=O)O)cc1	0.6%	-18.0%	-0.1%	-12.4	?	9.8%
Cc1cc(C)nc(Oc2ccc(Br)cc2Br)n1	-0.9%[53 µM]	0.5%	7.6%[53 µM]	/	-0.5%	4.8%
